Laboratory results: paper PMC7826789 (International Journal of Molecular Sciences, 2021)

tested on: AXL; settings: Compound Concentration (nM):1000
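Also: KINOMEscan scanMAX binding as percent activity remaining versus control; lower means stronger binding.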

Row | SMILES | Percent Control [%]
1 | Cl.O=C(Nc1ccc(Oc2ccc3[nH]c(NC(=O)c4ccco4)nc3c2)cc1)Nc1cc(C(F)(F)F)ccc1F [GW683134A] | 0
2 | O=C(Nc1n[nH]c2nc(-c3ccc(O)cc3)c(Br)cc12)C1CC1 [SB-725317] | 100
3 | COc1cc2ncnc(Nc3ccc4c(cnn4Cc4ccccc4)c3)c2cc1OC.Cl [GW282449A] | 89
4 | CN(C)CCNC(=O)Nc1ccc(N(C)c2ccnc(Nc3ccc(CS(C)(=O)=O)cc3)n2)cc1.Cl [GW830900A] | 58
5 | CC1=C(C(=O)Nc2ccc3[nH]ncc3c2)C(c2ccc(Cl)c(Cl)c2)CC(=O)N1 (stereo not drawn) [GSK299115A] | 100
6 | COc1ccc(COc2ccc(Cc3cnc(N)nc3N)cc2OC)cc1 [GW632580X] | 100
7 | CCS(=O)(=O)c1ccc(OC)c(Nc2ncc(-c3cccc(F)c3)o2)c1 [GW621970X] | 97
8 | COc1cc(/C=N/Nc2ncnc3[nH]ncc23)ccc1O [GW578748X] | 65
9 | C/C(Nc1ccc(S(N)(=O)=O)cc1)=C1/C(=O)Nc2ccccc21 [GW335962X] | 73
10 | CN1CCN(C(=O)c2ccc(NC(=O)Nc3ccc(N(C)c4ccnc(Nc5ccc(CS(C)(=O)=O)cc5)n4)cc3)cc2)CC1.Cl [GW830263A] | 9.7
11 | CC1=C(C(=O)Nc2ccc3[nH]ncc3c2)C(c2ccc3ccccc3c2)CC(=O)N1 (stereo not drawn) [GSK270822A] | 91
12 | COc1ccc2cc(-c3c(-c4ccncc4)nc(-c4ccc(S(C)(=O)=O)cc4C)n3C)ccc2c1 [SB-633825] | 88
